Measurements published in PubChem BioAssay AID1159580 (chemical genetic matrix, 2015).
The whole screen tested about 5,500 compounds, of which about 2,000 (36%) were called active. Not shown: some 18% with an inconclusive outcome. No stated cut-off is given here; in the data, active means normalized growth mostly below about 0.91 (no sharp cut-off); inconclusive means no clear call, values can overlap the other calls; inactive means mostly above about 0.92. The list shows a part of the results.

Test: chemical genetic growth profiling, strain panel (AID 1159580);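 further: tested at 20 µM; growth read once vehicle control cultures reached saturation at 30 °C; 1 = growth at the plate median or of vehicle wells; lower values mean less growth of the strain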
Settings: growth OD
[1] = S. cerevisiae deletion strains, locus YAL013W, strain DEP1, active compounds read low
[2] = S. cerevisiae deletion strains, locus YBR229C, strain ROT2, active compounds read low
[3] = S. cerevisiae deletion strains, locus YCL061C, strain MRC1, active compounds read low
[4] = S. cerevisiae deletion strains, locus YDL101C, strain DUN1, active compounds read low
[5] = S. cerevisiae deletion strains, locus YDR150W, strain NUM1, active compounds read low
[6] = S. cerevisiae deletion strains, locus YEL061C, strain CIN8, active compounds read low
[7] = S. cerevisiae deletion strains, locus YGR078C, strain PAC10, active compounds read low
[8] = S. cerevisiae deletion strains, locus YHR030C, strain SLT2, active compounds read low
[9] = S. cerevisiae deletion strains, locus YHR087W, strain rtc3, active compounds read low
[10] = S. cerevisiae deletion strains, locus YJL187C, strain SWE1, active compounds read low
[11] = S. cerevisiae deletion strains, locus YJR043C, strain POL32, active compounds read low
[12] = S. cerevisiae deletion strains, locus YJR075W, strain HOC1, active compounds read low
[13] = S. cerevisiae deletion strains, locus YLR039C, strain RIC1, active compounds read low
[14] = S. cerevisiae deletion strains, locus YLR058C, strain SHM2 (second series), active compounds read low
[15] = S. cerevisiae deletion strains, locus YLR085C, strain ARP6, active compounds read low
[16] = S. cerevisiae deletion strains, locus YLR262C, strain YPT6, active compounds read low
[17] = S. cerevisiae deletion strains, locus YML094W, strain GIM5, active compounds read low
[18] = S. cerevisiae deletion strains, locus YMR219W, strain ESC1, active compounds read low
[19] = S. cerevisiae deletion strains, locus YMR263W, strain SAP30, active compounds read low
[20] = S. cerevisiae deletion strains, locus YMR307W, strain GAS1, active compounds read low
[21] = S. cerevisiae deletion strains, locus YNL128W, strain TEP1, active compounds read low
[22] = S. cerevisiae deletion strains, locus YNL153C, strain GIM3, active compounds read low
[23] = S. cerevisiae deletion strains, locus YNL298W, strain CLA4 (second series), active compounds read low
[24] = S. cerevisiae deletion strains, locus YNL322C, strain KRE1, active compounds read low
[25] = S. cerevisiae deletion strains, locus YNR030W, strain Alg12, active compounds read low
[26] = S. cerevisiae deletion strains, locus YOL006C, strain TOP1, active compounds read low
[27] = S. cerevisiae deletion strains, locus YPL055C, strain LGE1, active compounds read low
[28] = S. cerevisiae deletion strains, locus YPL241C, strain CIN2, active compounds read low
[29] = S. cerevisiae deletion strains, locus YPR135W, strain CTF4, active compounds read low
[30] = S. cerevisiae deletion strains, locus YDL134C, strain PPH21, active compounds read low
[31] = S. cerevisiae deletion strains, locus YKL190W, strain CNB1, active compounds read low

Measured: normalized growth

O=C(O)c1cnn(-c2ccccc2)c1C(F)(F)F
inactive: [1] 1.01 | [2] 0.988 | [3] 0.995 | [4] 0.998 | [5] 1.02 | [6] 0.996 | [7] 0.99 | [8] 1.01 | [9] 0.98 | [10] 0.993 | [11] 0.992 | [12] 1.02 | [13] 1.03 | [14] 1.01 | [15] 1.05 | [16] 0.955 | [17] 1.02 | [18] 1 | [19] 0.989 | [20] 0.979 | [21] 1.01 | [22] 0.984 | [23] 1.01 | [24] 0.999 | [25] 1.01 | [26] 1.04 | [27] 1.04 | [28] 1.01 | [29] 1

N#Cc1cnn(-c2ccccc2)c1-n1cccc1
inactive: [1] 0.976 | [2] 0.988 | [3] 0.959 | [4] 1.01 | [30] 0.999 | [5] 0.873 | [6] 1.02 | [7] 0.974 | [9] 1.02 | [10] 0.976 | [11] 0.978 | [12] 0.988 | [31] 0.985 | [13] 0.859 | [14] 0.974 | [15] 0.933 | [16] 0.883 | [17] 0.984 | [18] 0.981 | [19] 0.964 | [22] 0.994 | [23] 0.967 | [24] 0.989 | [25] 0.956 | [26] 0.938 | [27] 0.969 | [28] 0.953 | [29] 0.82
active: [8] 0.626

CC1(O)/C=C/C=C(\CO)C2CC(C)(C)C2(O)CC1 (centres undefined)
inactive: [1] 1.02 | S. cerevisiae deletion strains, locus YBR021W, strain FUR4, active compounds read low 1.02 | [2] 1.01 | S. cerevisiae deletion strains, locus YCL029C, strain bik1, active compounds read low 1 | S. cerevisiae deletion strains, locus YDL035C, strain GPR1, active compounds read low 1.01 | S. cerevisiae deletion strains, locus YDL074C, strain BRE1, active compounds read low 1.03 | [4] 1.02 | [30] 1.02 | S. cerevisiae deletion strains, locus YDL185W, strain tfp1, active compounds read low 1 | S. cerevisiae deletion strains, locus YDL192W, strain arf1, active compounds read low 1 | S. cerevisiae deletion strains, locus YDR101C, strain arx1, active compounds read low 0.976 | [5] 1.02 | S. cerevisiae deletion strains, locus YDR162C, strain NBP2, active compounds read low 1.04 | S. cerevisiae deletion strains, locus YDR318W, strain mcm21, active compounds read low 0.993 | S. cerevisiae deletion strains, locus YDR388W, active compounds read low 0.998 | S. cerevisiae deletion strains, locus YDR502C, strain sam2, active compounds read low 1.01 | [6] 1.01 | S. cerevisiae deletion strains, locus YER110C, active compounds read low 0.998 | S. cerevisiae deletion strains, locus YER155C, strain BEM2, active compounds read low 1 | S. cerevisiae deletion strains, locus YER167W, strain BCK2, active compounds read low 1.02 | S. cerevisiae deletion strains, locus YGL078C, strain dbp3, active compounds read low 1 | S. cerevisiae deletion strains, locus YGL086W, strain mad1, active compounds read low 1 | S. cerevisiae deletion strains, locus YGL248W, strain PDE1, active compounds read low 1.01 | [7] 1.02 | S. cerevisiae deletion strains, locus YGR135W, strain pre9, active compounds read low 0.999 | S. cerevisiae deletion strains, locus YGR229C, strain SMI1, active compounds read low 1.02 | S. cerevisiae deletion strains, locus YGR252W, strain gcn5, active compounds read low 0.956 | [8] 1 | S. cerevisiae deletion strains, locus YHR079C, strain IRE1 (second series), active compounds read low 1 | S. cerevisiae deletion strains, locus YHR094C, strain hxt1, active compounds read low 1.01 | S. cerevisiae deletion strains, locus YHR129C, strain ARP1, active compounds read low 1.01 | S. cerevisiae deletion strains, locus YHR200W, strain rpn10, active compounds read low 1 | S. cerevisiae deletion strains, locus YIL066C, strain RNR3, active compounds read low 1.01 | S. cerevisiae deletion strains, locus YIL073C, strain SPO22, active compounds read low 1.02 | S. cerevisiae deletion strains, locus YIL125W, strain kgd1, active compounds read low 0.998 | S. cerevisiae deletion strains, locus YIR030C, strain dcg1, active compounds read low 1.01 | S. cerevisiae deletion strains, locus YJL095W, strain BCK1, active compounds read low 1 | S. cerevisiae deletion strains, locus YJL134W, strain LCB3, active compounds read low 1.01 | S. cerevisiae deletion strains, locus YJL168C, strain set2, active compounds read low 1 | S. cerevisiae deletion strains, locus YJL187C, strain SWE1 (second series), active compounds read low 1.02 | [11] 0.995 | [12] 1.01 | S. cerevisiae deletion strains, locus YKL009W, strain mrt4, active compounds read low 0.991 | S. cerevisiae deletion strains, locus YKL068W, active compounds read low 1.01 | S. cerevisiae deletion strains, locus YKL085W, strain MDH1 (second series), active compounds read low 1.02 | S. cerevisiae deletion strains, locus YKL085W, strain MDH1, active compounds read low 1.02 | [31] 1.01 | S. cerevisiae deletion strains, locus YKR001C, strain vps1, active compounds read low 1 | [13] 0.977 | S. cerevisiae deletion strains, locus YLR058C, strain SHM2, active compounds read low 1.01 | S. cerevisiae deletion strains, locus YLR102C, strain apc9, active compounds read low 1 | [16] 1.05 | S. cerevisiae deletion strains, locus YLR268W, strain sec22, active compounds read low 0.986 | S. cerevisiae deletion strains, locus YLR330W, strain CHS5, active compounds read low 1.01 | S. cerevisiae deletion strains, locus YLR342W, strain FKS1 (second series), active compounds read low 1.02 | S. cerevisiae deletion strains, locus YLR371W, strain rom2, active compounds read low 1 | S. cerevisiae deletion strains, locus YLR418C, strain cdc73, active compounds read low 0.989 | S. cerevisiae deletion strains, locus YML016C, strain PPZ1, active compounds read low 1.01 | S. cerevisiae deletion strains, locus YML032C, strain rad52, active compounds read low 0.979 | S. cerevisiae deletion strains, locus YML124C, strain tub3, active compounds read low 1 | S. cerevisiae deletion strains, locus YMR078C, strain ctf18, active compounds read low 1.01 | S. cerevisiae deletion strains, locus YMR223W, strain ubp8, active compounds read low 0.994 | [19] 1.02 | [20] 1.02 | S. cerevisiae deletion strains, locus YNL067W, strain RPL9B, active compounds read low 1.01 | [21] 1.03 | [22] 1.02 | S. cerevisiae deletion strains, locus YNL233W, strain BNI4, active compounds read low 1.02 | S. cerevisiae deletion strains, locus YNL250W, strain rad50, active compounds read low 1.02 | S. cerevisiae deletion strains, locus YNL271C, strain bni1, active compounds read low 0.995 | S. cerevisiae deletion strains, locus YNL298W, strain CLA4, active compounds read low 0.993 | S. cerevisiae deletion strains, locus YNL307C, strain MCK1, active compounds read low 0.997 | [24] 1.02 | S. cerevisiae deletion strains, locus YNR052C, strain pop2, active compounds read low 0.998 | [26] 1.06 | S. cerevisiae deletion strains, locus YOL012C, strain htz1 0.828 | S. cerevisiae deletion strains, locus YOL147C, strain pex11, active compounds read low 1.01 | S. cerevisiae deletion strains, locus YOR061W, strain CKA2, active compounds read low 1.02 | S. cerevisiae deletion strains, locus YOR069W, strain VPS5, active compounds read low 1.01 | S. cerevisiae deletion strains, locus YOR136W, strain idh2, active compounds read low 0.997 | S. cerevisiae deletion strains, locus YOR144C, strain elg1, active compounds read low 0.999 | S. cerevisiae deletion strains, locus YOR184W, strain ser1, active compounds read low 0.994 | S. cerevisiae deletion strains, locus YOR316C, strain cot1, active compounds read low 1 | [27] 1.05 | [28] 1.02 | S. cerevisiae deletion strains, locus YPR119W, strain clb2, active compounds read low 0.992 | S. cerevisiae deletion strains, locus YPR141C, strain kar3, active compounds read low 1 | S. cerevisiae deletion strains, locus YPR163C, strain tif3, active compounds read low 1 | S. cerevisiae deletion strains, locus YPR167C, strain met16, active compounds read low 1.01 | S. cerevisiae deletion strains, strain wtn01, active compounds read low 0.995 | S. cerevisiae strains, strain wild type, active compounds read low 1.01
